From PubChem BioAssay (NCATS)
Several values for one entry are separate records, joined by “and”; a condition that tells them apart may be missing. Identical values can stand only once. Results filed as inconclusive are left out. More than one record can exist for a structure, and the calls need not agree. Values without a mark were called inactive. Activity calls are given as the source filed them. Unless noted, the call rests on the fitted dose curve; in most records, active means well fitted curve in the direction sought with a large enough effect; inconclusive means small, poorly fitted or top-dose-only effect, or another doubt; inactive means no such curve, though single readings can be large; an effect the other way counts as inactive or inconclusive.

Key:
[1] = biological target: Cellular tumor antigen p53 (Homo sapiens) (UniProt P04637); test: Primary qHTS for small molecule compounds that upregulate eGFP-tagged delta133p53alpha (in N-terminal) cells. (AID 2060322); conditions: NCI-H358 eGFP-delta133p53alpha fluorescence, 24 h; activation: stronger effect = higher value; further: nearly all actives have a fitted effect of over 75% in size; further: potency means the concentration at half of the fitted maximal effect;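 on activation: cells pre-induced with doxycycline then dosed without doxycycline; series mostly up to about 56 µM; 0% = DMSO vehicle and 100% = reference activator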
Sequence of Cellular tumor antigen p53 (Homo sapiens) (P04637 whole entry, looked up, the tested form may be a part): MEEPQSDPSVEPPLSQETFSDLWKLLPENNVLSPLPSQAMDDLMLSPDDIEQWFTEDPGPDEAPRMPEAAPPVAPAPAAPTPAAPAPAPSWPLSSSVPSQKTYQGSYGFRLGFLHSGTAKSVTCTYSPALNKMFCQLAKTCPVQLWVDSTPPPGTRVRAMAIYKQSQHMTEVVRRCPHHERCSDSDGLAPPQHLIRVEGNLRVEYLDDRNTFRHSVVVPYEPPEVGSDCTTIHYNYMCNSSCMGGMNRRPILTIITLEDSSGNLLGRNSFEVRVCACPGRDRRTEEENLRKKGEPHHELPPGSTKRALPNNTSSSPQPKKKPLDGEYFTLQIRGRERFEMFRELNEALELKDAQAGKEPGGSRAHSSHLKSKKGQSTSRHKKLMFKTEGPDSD
In short: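 NCI-H358 cells pre-induced 24 h with 10 ng/ml doxycycline for eGFP-delta133p53alpha, plated dox-free and exposed 24 h at 37C to titrated compounds. Fixed, Hoechst-stained; gated GFP peak intensity by laser scanning cytometry, normalized to DMSO (0%) and 57.5 uM 5-azacytidine (100%).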

[2] = biological target: Cellular tumor antigen p53 (Homo sapiens) (UniProt P04637); test: Primary qHTS for small molecule compounds that upregulate eGFP-tagged delta133p53alpha (in C-terminal) cells. (AID 2060324);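 further: 0% = DMSO wells and 100% = 57.5 µM 5-azacytidine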
In short: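 Doxycycline (100 ng/ml, 24 h) first induced the eGFP fusion in NCI-H358 C-terminal-tag cells. Washed-out cells then received titrated compounds for 24 h at 37 °C before paraformaldehyde fixation, Hoechst staining and cytometric GFP quantification.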

[3] = biological target: Aldehyde dehydrogenase, mitochondrial (Homo sapiens) (UniProt P05091); test: qHTS for Inhibitors of the Aldehyde Dehydrogenase Family (ALDH2) Primary screen (AID 2061308);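 further: plate controls were vehicle for no effect and reference inhibitor for full effect; nearly all actives have a fitted effect of over 55% in size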
[4] = biological target: Retinaldehyde dehydrogenase 3 (Homo sapiens) (UniProt P47895); test: qHTS for Inhibitors of the Aldehyde Dehydrogenase Family (ALDH1A3) Primary screen (AID 2061315);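 further: plate controls were DMSO vehicle for no effect and reference inhibitor for full effect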
[5] = BET inhibitor-based combinations targeting novel dependencies in MECOM-rearranged (r) AML: SET-2 cell line (AID 2202231); conditions: SET-2 AML cells viability, CellTiter-Glo luminescence, 48 h; viability: stronger effect = lower value, concentration not given here; further: potency means the concentration at half of the fitted maximal effect; nearly all actives have a fitted effect of over 35% in size
In short: (§1)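 500 cells/well; 11-pt dose curve; 48 h, standard incubator; CellTiter-Glo luminescence after 15 min RT; DMSO/empty-well normalization; AUC plus Z-AUC (mean-centered within each line).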

[6] = BET inhibitor-based combinations targeting novel dependencies in MECOM-rearranged (r) AML: MV-4-11 cell line (AID 2202233); further: potency means the concentration at half of the fitted maximal effect; nearly all actives have a fitted effect of over 45% in size
In short: (§2)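 Cells were plated at 500 per well and exposed to each drug across an 11-point dose range for 48 hr at standard incubator conditions. Viability was read by CellTiter-Glo luminescence, and activity was expressed as AUC and per-cell-line Z-transformed AUC.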

[7] = BET inhibitor-based combinations targeting novel dependencies in MECOM-rearranged (r) AML: HNT-34 cell line (AID 2202234); further: potency means the concentration at half of the fitted maximal effect; nearly all actives have a fitted effect of over 35% in size
In short: as §2

[8] = BET inhibitor-based combinations targeting novel dependencies in MECOM-rearranged (r) AML: UCSD-AML1 cell line (AID 2202235); further: potency means the concentration at half of the fitted maximal effect; nearly all actives have a fitted effect of over 40% in size
In short: as §2

[9] = BET inhibitor-based combinations targeting novel dependencies in MECOM-rearranged (r) AML: AML-191 cell line (AID 2202236; further: potency means the concentration at half of the fitted maximal effect; nearly all actives have a fitted effect of over 35% in size)
In short: as §1

[10] = BET inhibitor-based combinations targeting novel dependencies in MECOM-rearranged (r) AML: AML-194 cell line (AID 2202237; further: potency means the concentration at half of the fitted maximal effect; nearly all actives have a fitted effect of over 40% in size)
In short: as §1

[11] = biological target: Aldehyde dehydrogenase, mitochondrial (Homo sapiens) (UniProt P05091); test: qHTS for Inhibitors of the Aldehyde Dehydrogenase Family (ALDH2) Validation screens (AID 2061302; active means well fitted inhibition curve with a large enough effect; title and protocol of this record describe different tests;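 further: plate controls were DMSO vehicle for no effect and maximal DPI positive control response for full effect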)
[12] = BET inhibitor-based combinations targeting novel dependencies in MECOM-rearranged (r) AML: OCI-AML3 cell line (AID 2202232); conditions: Potency: OCI-AML3 viability; further: potency means the concentration at half of the fitted maximal effect; nearly all actives have a fitted effect of over 35% in size
In short: as §1

Compound: O=C(Cc1ccc(Cl)c(Cl)c1)N1CCCCC1CN1CCCC1 (stereo unspecified)
- activation [1]: -15.5%
- Potency [2]: inactive

Compound: COc1ccc(CN2CCNCC2)c(OC)c1OC
- activation [1]: -13%

Compound: Cc1[nH]nc2ccc(-c3cncc(OC[C@@H](N)Cc4c[nH]c5ccccc45)c3)cc12
- Potency [1]: 8.63 µM (active)
- activation [1]: 8.93%
- Potency [3]: inactive
- Potency [4]: inactive
- Potency [5]: 1.05 µM (active)
- Potency [6]: 0.263 µM (active)
- Potency [7]: 0.742 µM (active)
- Potency [8]: 0.468 µM (active)
- Potency [9]: 0.833 µM (active)
- Potency [10]: 0.934 µM (active)

Compound: CC1NCCOC1c1ccccc1 (stereo unspecified)
- activation [1]: 9.6%

Compound: NP(N)(=O)NC(=O)c1ccc(F)cc1
- activation [1]: -15.1%

Compound: NC(Cc1cc(O)c(O)cc1O)C(=O)O (stereo unspecified)
- activation [1]: -19.2%
- Potency [2]: inactive

Compound: O=C(NC1CN2CCC1CC2)c1cc2ccoc2cn1 (stereo unspecified)
- activation [1]: -11.8%
- Potency [2]: inactive
- Potency [11]: inactive

Compound: CCCCOC(=O)c1ccccc1C(=O)OCc1ccccc1
- activation [1]: -2.82%

Compound: CC(O)CN1CCN(CC(=O)[O-])CCN(CC(=O)[O-])CCN(CC(=O)[O-])CC1.[Gd+3] (stereo unspecified)
- activation [1]: -12.6%

Compound: N=C(N)c1ccc(CS(=O)(=O)F)cc1
- activation [1]: 3.92%
- Potency [2]: inactive
- Potency [11]: inactive

Compound: CC[C@@H](CO)NC(=O)[C@@H]1C=C2c3cccc4c3c(cn4C)C[C@H]2N(C)C1
- activation [1]: -3.95% and -69.3%
- Potency [2]: inactive

Compound: CN1CCC(O)(c2ccc(F)cc2)C(C(=O)c2ccc(F)cc2)C1 (stereo unspecified)
- activation [1]: -14.1%

Compound: CN(C)CCc1c[nH]c2cccc(O)c12
- activation [1]: 15.3%

Compound: Cn1cnc(CCN)c1
- activation [1]: -2.51%

Compound: c1ccc(CCCN2CCN(CCOC(c3ccccc3)c3ccccc3)CC2)cc1
- activation [1]: 1.41% and -30.2%
- Potency [2]: inactive

Compound: COc1ccccc1N1CCNCC1
- activation [1]: -15.9% and 0.526%
- Potency [2]: inactive
- Potency [11]: inactive

Compound: Oc1ccc(Cl)cc1Cc1ccccc1
- Potency [1]: 45.5 µM (active) and 24.6 µM (active)

Compound: CC(CC(C#N)(c1ccccc1)c1ccccc1)N(C)C (stereo unspecified)
- activation [1]: 24.3%

Compound: CC=C(C)C(=O)O[C@H]1C(C)=C2[C@@H]3OC(=O)[C@@](C)(O)[C@@]3(O)[C@@H](OC(=O)CCC)C[C@](C)(OC(C)=O)[C@@H]2[C@@H]1OC(=O)CCCCCCC
- activation [1]: -0.0676%

Compound: CC[N+]1(CC)CCC(OC(=O)C(O)(c2ccccc2)c2ccccc2)C1 (stereo unspecified)
- activation [1]: -15.3%

Compound: CCOC(=O)C(c1c(O)c2ccccc2oc1=O)c1c(O)c2ccccc2oc1=O
- activation [1]: -3.95%

Compound: CCO/N=C(\CC)C1=C(O)CC(c2c(C)cc(C)cc2C)CC1=O (stereo unspecified)
- activation [1]: 16.7%

Compound: CC(=O)[O][Hg][c]1ccccc1
- Potency [1]: 8.71 µM (active)

Compound: COc1ccc(C(c2ccc(OC)cc2)C(Cl)(Cl)Cl)cc1
- activation [1]: -10.7%

Compound: COC(C)(C)CCCC(C)C/C=C/C(C)=C/C(=O)OC(C)C (stereo unspecified)
- activation [1]: -11.9%

Compound: CC[C@@H](CO)NC(=O)[C@@H]1C=C2c3cccc4[nH]cc(c34)C[C@H]2N(C)C1
- activation [1]: -0.565% and -21.9%
- Potency [2]: inactive

Compound: C=CC[C@]1(O)CC[C@H]2[C@@H]3CCC4=CC(=O)CCC4=C3C=C[C@@]21C
- activation [1]: -4.18%

Compound: CCCCCCC(=O)CCCCCC/C=C/C[C@@H](O)[C@H](O)[C@@](N)(CO)C(=O)O
- activation [1]: 5.86%

Compound: CCN1CCN(C(=O)Cc2ccc(Nc3ncc(F)c(Nc4ccc(C(=O)Nc5ccccc5Cl)cc4)n3)cc2)CC1
- Potency [1]: 4.78 µM (active)
- activation [1]: 33.8%
- Potency [3]: inactive
- Potency [4]: inactive
- Potency [5]: 5.25 µM (active)
- Potency [12]: 2.95 µM (active)
- Potency [7]: 1.48 µM (active)
- Potency [9]: 6.61 µM (active)
- Potency [10]: 7.42 µM (active)

Compound: CN1C(=O)NC(=O)C(C)(C2=CCCCC2)C1=O (stereo unspecified)
- activation [1]: 3.35%

Compound: CN1C[C@H](CNC(=O)OCc2ccccc2)C[C@@H]2c3cccc4c3c(cn4C)C[C@H]21
- activation [1]: -6.69% and -23.9%
- Potency [2]: inactive
- Potency [11]: inactive

Compound: CC(Cc1ccccc1)N(C)Cc1ccco1 (stereo unspecified)
- activation [1]: -11.7%

Compound: CCc1ccc(C2CCNCC2)cc1
- activation [1]: 20.9%

Compound: COc1ccc2c(c1)[C@]13CCCCC1C(C2)N(C)CC3 (stereo partly specified)
- activation [1]: 8.01%

Compound: CC1=C2[C@H]3OC(=O)[C@@H](C)[C@@H]3CC[C@@]2(C)C=CC1=O
- activation [1]: 11.7%

Compound: CC1N=C(N)OC1c1ccccc1 (stereo unspecified)
- activation [1]: -17.5%
